Experimental data published in PubChem BioAssay (NCI).
The panel holds about 79,000 compounds, 15% with a hit somewhere; the sample as a whole holds those more often. Values without a mark were called inactive. Calls of active or inactive are those of the source. Rule as the data show it: active = growth inhibition above about 70%; inactive = the rest.

Columns and labels:
[1] = NCI Yeast Anticancer Drug Screen. Data for the rad50 strain (AID 155);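 also: 0% = growth of vehicle-only cultures of the same strain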; conditions: S. cerevisiae rad50 strain growth inhibition; at 50.0 µM; stronger effect = higher value
How it was run: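 Readout: growth inhibition relative to vehicle-treated cultures. Compound exposure was carried out in a genetically defined yeast strain deficient in DNA damage repair.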

[2] = NCI Yeast Anticancer Drug Screen. Data for the mec2-1 strain (AID 157); conditions: S. cerevisiae mec2-1 strain, at 50.0 µM, stronger effect = higher value
How it was run: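 Growth inhibition is read against vehicle-treated controls after compound exposure of the mec2-1 yeast strain, which is defective in DNA damage repair or cell cycle control.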

[3] = NCI Yeast Anticancer Drug Screen. Data for the sgs1 mgt1 strain (AID 161);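 also: 0% = growth of cultures given vehicle only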; conditions: S. cerevisiae sgs1 mgt1 strain, at 50.0 µM, stronger effect = higher value
How it was run: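 This yeast growth screen uses a strain with defined DNA-repair lesions; compound-treated growth is compared with vehicle-treated growth.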

[4] = NCI Yeast Anticancer Drug Screen. Data for the cln2 rad14 strain (AID 165);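 also: 0% = growth equal to vehicle treated cultures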; conditions: S. cerevisiae cln2 rad14 strain, at 50.0 µM, stronger effect = higher value
How it was run: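 Growth inhibition, relative to vehicle-treated controls, is the read-out. The test organism is a yeast strain with defined genetic alterations, cln2 rad14.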

[5] = NCI Yeast Anticancer Drug Screen. Data for the bub3 strain (AID 167); conditions: S. cerevisiae bub3 mutant strain, at 50.0 µM, stronger effect = higher value
How it was run: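 Readout: yeast growth inhibition, expressed relative to vehicle-only wells. The test organism is a mutant strain from a panel with lesions in DNA repair or checkpoint genes.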

[6] = NCI Yeast Anticancer Drug Screen. Data for the mlh1 rad18 strain (AID 175); conditions: S. cerevisiae mlh1 rad18 strain growth inhibition; at 50.0 µM; stronger effect = higher value
How it was run: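 Cells of a genetically altered yeast strain, deficient in DNA damage repair, were treated with compound. Their growth was then compared with that of vehicle-treated cultures to give inhibition.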

| Structure (SMILES) | growth inhibition [1] | growth inhibition [2] | growth inhibition [3] | growth inhibition [4] [%] | growth inhibition [5] | growth inhibition [6] |
| --- | --- | --- | --- | --- | --- | --- |
| COc1ccc(N)nn1 | 1.6% | -6.9% | -9.15% | 7.5 | 4.75% | -10.2% |
| CN(c1c(Cl)cccc1Cl)S(=O)(=O)c1ccccc1[N+](=O)[O-] | -38.5% | -49.5% | -15.5% | 20 | -1.1% | -4.5% |
| O=[N+]([O-])c1ccc(N=C/C=C\Nc2ccc([N+](=O)[O-])cc2)cc1 | 6.8% | 14.8% | 11.2% | -13.4 | 6.85% | 14.8% |
| COC1OC(C)CC(O)C1O (configuration not stated) | 5.3% | -7.05% | 14.7% | -57.6 | 2.7% | -37.8% |
| CCOC(=O)c1[nH]c(CC(=O)O)c(C(=O)O)c1C | 15.7% | 26.4% | 24.4% | 0.4 | 16.4% | 15.2% |
| CC(=O)CC1CCC(CC(C)=O)CC1 (configuration not stated) | 13.1% | 7.2% | -13.3% | -66.3 | -4.1% | -23.5% |
| Cc1ccc(S(=O)(=O)Nn2c(O)c(C#N)c(-c3ccc([N+](=O)[O-])cc3)c(C#N)c2=O)cc1 | 4.8% | 6.9% | -7.9% | 15.6 | -13.2% | -8.8% |
| COc1cc2c(c3c1c(=O)c1ccc(F)cc1n3C)C=CC(C)(C)O2 | -4.35% | -28.6% | -16.9% | -23.9 | -7.7% | -5.6% |
| CC1(C)CC2(C)CC1CC2O (configuration not stated) | 3.5% | 9.6% | -1.95% | 14.8 | 3.85% | -25.4% |
| Cc1nn(C(=O)c2ccc(Cl)cc2)c2c1C(c1ccccc1)SC(N)=N2 (configuration not stated) | -18.6% | -38% | -5.15% | 6.2 | 18.4% | -3.5% |
| CC(C)c1cc(C(F)(F)F)nc(NNc2nc(C(C)C)cc(C(F)(F)F)n2)n1 | -19.6% | -25.1% | -16.5% | -13.2 | -15.4% | -34.1% |
| COc1ccc(/C=c2\sc3n(c2=O)C(N)=C(C#N)C(c2ccc(OC)cc2)C=3c2nc3ccccc3[nH]2)cc1 (configuration not stated) | 18.1% | -13.2% | 9.95% | -16.1 | 8.95% | 11.3% |
| CN1CCc2ccccc2/C(=C(/O)c2ccccc2)C1=O | 28.8% | 7.15% | 12.3% | 24.9 | 13.3% | 10.1% |
| COc1ccc(/C=C/C(=O)C(CN(C)C)CN(C)C)cc1OC | -0.95% | -6.7% | -25.2% | -4.8 | -6.55% | -16.4% |
| Cn1c(=O)c2c(-c3ccccc3)onc2n(C)c1=O | 16.3% | 12.8% | 22.4% | 33.7 | 2.8% | 44.8% |
| CCOC(=O)c1sc(C(=O)OCC)c(O)c1O | 97% (active) | 95.5% (active) | 97.8% (active) | 58.4 | 95.7% (active) | 97% (active) |
| O=C1NC(c2ccc(Cl)cc2)(c2ccc(Cl)cc2)C(=O)N1Cl | -4.8% | -1.6% | 8.05% | 16.9 | 11.6% | -16.4% |
| OC(c1ccccc1)(c1ccccc1)c1ccccc1C(O)(c1ccccc1)c1ccccc1 | 12.2% | 1% | 4.6% | 10.8 | -4.65% | 12.8% |
| O=C(NNS(=O)(=O)c1ccccc1)c1cccc([N+](=O)[O-])c1 | -0.95% | -18.8% | 7.25% | 8.2 | 5% | -11.4% |
| CS(=O)(=O)N1C=CC2C(C=C1)C1(c3ccccc3)OC2(c2ccccc2)c2ccccc21 (configuration not stated) | -9.75% | -9.25% | 0.35% | -39.7 | 2.95% | -19.5% |
| CCC1SCC(=O)N1c1nncs1 (configuration not stated) | 4.75% | 18.9% | 4.55% | -8.6 | 2.75% | 2.95% |

| Structure (SMILES) | growth inhibition [1] | growth inhibition [2] | growth inhibition [3] | growth inhibition [4] [%] | growth inhibition [5] | growth inhibition [6] |
| --- | --- | --- | --- | --- | --- | --- |
| CON(C)C(C#N)=C(C#N)C#N | 9.75% | 1.85% | 21.1% | 7.05 | 8.1% | 25.2% |
| CC(=O)CCCCc1ccccc1 | -1.45% | -8.45% | -9.3% | -71.6 | -9.2% | -1% |
| CC(=O)c1ccccc1C(C)c1ccc(C)c2ccccc12 (configuration not stated) | -1.65% | 12.4% | 6.75% | -11.8 | 2.95% | 2.3% |
| O=P(c1ccccc1)(c1ccccc1)C(O)c1ccc(F)cc1 (configuration not stated) | -11.6% | -14.7% | 7.4% | 2.1 | 1.4% | -7.25% |
| Oc1cc(CN2CCOCC2)c(O)c(CN2CCOCC2)c1CN1CCOCC1 | 5.25% | 7.45% | 10.3% | 27.4 | -1.05% | -3.3% |
| CNC(=O)n1cnc(N)n1 (tested in a mixture with another compound) | -13.2% | 8.2% | 16.7% | -25.3 | -10.9% | 13% |
| O=C(CCc1ccccc1Cl)CC(=O)CC(O)(c1ccccc1)c1ccccc1 | 68% | 57.5% | 70.5% (active) | 42.2 | 39.4% | 61.9% |
| CC(Sc1nc2ccc(Cl)cc2[nH]1)C(=O)O (configuration not stated) | -11.8% | -4% | -0.9% | -16.9 | 12.9% | -3.85% |
| CC(C)(O)c1c(F)c(F)c(F)c(F)c1F | 17.2% | -13.7% | 5.1% | 17.6 | 27.8% | 7.15% |
| N#CCSc1c(-c2ccccc2)c(=O)n(-c2ccccc2)c(=S)n1-c1ccccc1 | 20.7% | -17.9% | -2.3% | -16.8 | -20.6% | -0.65% |
| CC1=NN(C(=O)Cc2ccccc2)C(=O)/C1=C\c1ccc([N+](=O)[O-])cc1 | -38.2% | -41.5% | -52.4% | -26.4 | -55% | -55.8% |
| COc1ccc2ccc3c(c2c1)C(=O)C(CC(N)=O)C3 (configuration not stated) | 1.75% | 1.2% | -10.7% | 0.4 | -4.1% | 15% |
| O=c1nc(N2CCCCCCC2)ccn1C1OC(CO)C(O)C1O (configuration not stated) | 4.85% | 14.6% | 8.95% | 6.75 | 6.85% | 8.5% |
| COc1cc(/C=N/NC2=NCCN2)ccc1O | 24.4% | 11.8% | 13.2% | 14.8 | 18.9% | 11.8% |
| Cc1cc2c(cc1C)NC1=C(N2)OC(c2cccc(O)c2)C1=O (configuration not stated) | 1.9% | -16.9% | 1.55% | 4.4 | -31.4% | 11.8% |
| COc1ccc(OC)c(CSc2ccc(OC)c(OC)c2)c1 | 18.7% | 31.9% | 43.8% | 13.8 | 57.9% | 33% |
| Clc1ccc(NC2=NCCN=C(Nc3ccc(Cl)cc3)SS2)cc1 | 23.7% | 14.2% | 39.8% | 17.4 | 37.5% | 20.7% |
| COc1ccc(C(=O)C2CCC(C(=O)O)C2)cc1 (configuration not stated) | -25.4% | -27.9% | -5.35% | -6.35 | -21.9% | -13.2% |
| Cc1ccc(S(=O)(=O)N/N=C/c2ccsc2)cc1 | 20.6% | 13.3% | 27.9% | 18.8 | 23% | 33% |
| COc1ccc(Cc2ccc(CO)cc2)cc1 | 4.6% | -18.9% | -31.9% | -20 | -7.7% | -14.2% |
| COc1nc(N)c(C(=O)CCl)c(=O)n1C | 3.35% | -7.5% | 6.5% | 0.35 | -20.6% | 16.5% |
